Records with an inconclusive call do not appear. Active and inactive are the calls of the source. Calls follow the shape of the dose curve; as a rule, active = well fitted curve in the direction sought with a large enough effect; inconclusive = small, poorly fitted or top-dose-only effect, or another doubt; inactive = no such curve, though single readings can be large; an effect the other way counts as inactive or inconclusive.
Columns and labels:
[1] = Cellular Toxicity (caspase-3) Hek293 (AID 664);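 also: cells exposed to compound for 16 h at 37 °C before readout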
Summary of the method: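 Apoptosis readout: Caspase-Glo 3/7 signal in human HEK293 cells following 16-hour compound incubation. Responses scaled between DMSO baseline and 100 uM tamoxifen.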

[2] = Cellular Toxicity (caspase-3) N2a (AID 665);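 also: compound exposure lasted 16 h at 37 °C before readout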
Summary of the method: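 Concentration-response qHTS: compound-induced caspase-3/7 luminescence in N2a cells (16 h, 37 °C), relative to DMSO and 10 uM staurosporine controls; AC50 obtained using the standard Hill equation.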

[3] = Cellular Toxicity (caspase-3) Renal Proximal Tubule (AID 667);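 also: cells exposed to compound for 16 hours at 37 °C before detection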
Summary of the method: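 Primary rat proximal tubule cells, 1000/well, 5 h plating at 37 °C, then compound 16 h at 37 °C. Caspase-Glo 3/7 reagent, 1 h RT, luminescence. Normalized to DMSO (basal) and 10 uM staurosporine (100%); Hill-fit AC50.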

[4] = molecular target: Cytochrome P450 3A4 (Homo sapiens) (UniProt P08684); assay: qHTS Assay for Inhibitors and Substrates of Cytochrome P450 3A4 (AID 884); also: series mostly up to about 57 µM; nearly all actives have a fitted effect of over 50% in size
Cytochrome P450 3A4 (Homo sapiens), sequence (P08684 whole entry, looked up): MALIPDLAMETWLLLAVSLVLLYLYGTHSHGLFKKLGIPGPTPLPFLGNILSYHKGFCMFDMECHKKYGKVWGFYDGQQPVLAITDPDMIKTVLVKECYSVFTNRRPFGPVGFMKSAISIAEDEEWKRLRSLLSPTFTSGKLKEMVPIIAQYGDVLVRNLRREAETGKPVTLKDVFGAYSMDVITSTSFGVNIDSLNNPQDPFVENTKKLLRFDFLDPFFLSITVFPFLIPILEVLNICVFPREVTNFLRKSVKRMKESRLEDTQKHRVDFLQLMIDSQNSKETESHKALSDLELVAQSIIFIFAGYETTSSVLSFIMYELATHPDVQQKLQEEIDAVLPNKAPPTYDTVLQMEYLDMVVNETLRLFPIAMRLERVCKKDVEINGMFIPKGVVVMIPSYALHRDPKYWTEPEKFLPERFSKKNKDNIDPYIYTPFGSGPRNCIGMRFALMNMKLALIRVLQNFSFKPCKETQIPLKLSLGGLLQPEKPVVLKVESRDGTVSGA
Summary of the method: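 Luminescent readout of luciferin produced by CYP3A4 (20 nM) dealkylation of Luciferin-PPXE, 25 uM (its KM). NADPH-driven reaction ran 60 min at RT after 10 min compound preincubation; data scaled to 57 uM ketoconazole as 100% inhibition.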

[5] = Cell Viability - LYMP2-001 (AID 921); also: series mostly up to about 92 µM; nearly all actives have a fitted effect of over 70% in size
Summary of the method: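 Human lymphoblastoid cells (Coriell), 2500 per well, were preincubated 5 hr at 37 C, then exposed to compounds in complete medium for 24 hr at 37 C. Cellular ATP was read by CellTiter-Glo luminescence; AC50 from Hill fits of concentration-response data.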

[6] = MultiTox-Fluor Cytotoxicity Assay - LYMP1-001 - Dead Cells (AID 946)
Summary of the method: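 LYMP1-001 lymphoblastoid cells (2500/well) treated 16 h at 37 C. Dead-cell protease cleavage of bis-AAF-R110 read at Ex/Em 485/520. Normalized to DMSO and 15 uM tetraoctylammonium bromide; AC50 from Hill fits.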

[7] = MultiTox-Fluor Cytotoxicity Assay - LYMP1-001 - Live Cells (AID 947)
[8] = Cell Viability - LYMP1-002 - Assay at 16 hr (AID 948)
Summary of the method: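 Human lymphoblastoid cells (LYMP1-002), 2500/well, were preincubated 5 hr at 37 C, then exposed to compounds for 16 hr at 37 C in complete medium. Cellular ATP was read by CellTiter-Glo luminescence after 30 min at room temperature; AC50 from Hill fits.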

[9] = MultiTox-Fluor Cytotoxicity Assay - LYMP1-002 - Live Cells (AID 955)
Summary of the method: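 In this qHTS viability format, lymphoblastoid cells (LYMP1-002, human) received compound for 16 hr at 37 C. Fluorogenic GF-AFC cleavage by viable cells was detected at 405/510 nm after 1 h at room temperature.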

[10] = MultiTox-Fluor Cytotoxicity Assay - LYMP1-002 - Dead Cells (AID 960); also: nearly all actives have a fitted effect of over 60% in size
Summary of the method: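 Concentration-dependent increases in membrane-leaked protease activity are quantified in LYMP1-002 cells after 16 hr treatment; values are normalized against DMSO and tetraoctylammonium bromide (15 uM) controls and AC50 derived by Hill modeling.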

[11] = MultiTox-Fluor Cytotoxicity Assay - LYMP1-003 - Dead Cells (AID 961); also: nearly all actives have a fitted effect of over 70% in size
Summary of the method: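 LYMP1-003 human lymphoblastoid cells (2500/well) exposed to compound 16 h at 37 C in complete medium; dead-cell protease read with bis-AAF-R110 fluorescence (Ex/Em 485/520) after 60 min at room temperature. Normalized to DMSO and 15 uM tetraoctylammonium bromide; AC50 from Hill fit.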

[12] = MultiTox-Fluor Cytotoxicity Assay - LYMP1-003 - Live Cells (AID 962);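 also: cytotoxic hits lower the live-cell protease signal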
Summary of the method: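 Human lymphoblastoid line LYMP1-003 in complete culture medium, treated 16 hr with titrated compounds. Viable cells quantified via cell-permeant GF-AFC substrate fluorescence; AC50 derived by Hill fitting.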

[13] = Cell Viability - LYMP1-003 - Assay at 24 hr (AID 963)
Summary of the method: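 The lymphoblastoid line was treated with titrated compounds for 24 hours, and viable cell number estimated from luciferase-based ATP luminescence.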

[14] = Cell Viability - LYMP1-003 - Assay at 40 hr (AID 964); also: series mostly up to about 92 µM; nearly all actives have a fitted effect of over 60% in size
Summary of the method: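 Acute toxicity is scored as a concentration-dependent loss of intracellular ATP in LYMP1-003 cells (2500/well, complete medium) after 40 hr at 37 C, measured by CellTiter-Glo luminescence; AC50 values derive from standard Hill modelling.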

[15] = Cell Viability - LYMP2-003 (AID 965);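 also: cells exposed to compounds for 24 h before reading; nearly all actives have a fitted effect of over 50% in size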
Summary of the method: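 Human lymphoblastoid cells (2500/well) were pre-incubated 5 hr at 37 C, then exposed to compounds over a concentration range for 24 hr at 37 C. Intracellular ATP was read by CellTiter-Glo luminescence; AC50 came from Hill-equation fits.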

[16] = Cell Viability - LYMP2-004 (AID 966); also: nearly all actives have a fitted effect of over 65% in size
Summary of the method: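 Viable-cell number estimated from ATP luminescence (CellTiter-Glo) in 2500 human lymphoblastoid cells/well after 24 hr at 37 C with compound. AC50 fitted to the standard Hill equation.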

[17] = Cell Viability - LYMP2-005 (AID 967); also: series mostly up to about 92 µM
Summary of the method: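 CellTiter-Glo luminescence (cellular ATP) read-out; LYMP2-005 lymphoblastoid cells, 2500/well, 5 h pre-incubation, then 24 h compound exposure at 37 C in complete medium. Tetraoctylammonium bromide positive control; AC50 by standard Hill fit.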

[18] = Cell Viability - LYMP2-009 (AID 968); also: series mostly up to about 92 µM; nearly all actives have a fitted effect of over 55% in size
[19] = Cell Viability - LYMP2-011 (AID 969); also: nearly all actives have a fitted effect of over 60% in size
Summary of the method: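 Cells seeded at 2500 per well rest 5 hr before compound addition, then incubate 24 hr at 37 C. CellTiter-Glo reagent is added for 30 min at room temperature before luminescence detection.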

[20] = Cell Viability - LYMP2-013 (AID 970); also: series mostly up to about 92 µM; nearly all actives have a fitted effect of over 55% in size
Summary of the method: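 In complete culture medium, human lymphoblastoid cells were dosed for 24 hr at 37 C, with tetraoctylammonium bromide (6.4pM to 92 uM) as positive control. Viability reflects luciferase-based ATP signal; AC50 derived from concentration-response curves.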

[21] = Cell Viability - LYMP2-015 (AID 971); also: nearly all actives have a fitted effect of over 55% in size
Summary of the method: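 AC50 values reflect Hill-model fits of ATP-based luminescence (CellTiter-Glo) from a human lymphoblastoid line, 2500 cells/well, treated 24 hr at 37 C.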

[22] = Cell Viability - LYMP2-017 (AID 972); also: series mostly up to about 92 µM; nearly all actives have a fitted effect of over 55% in size
Summary of the method: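 In this qHTS format, lymphoblastoid cells in complete medium receive test compound for a day at 37 C before ATP content is quantified by luciferase luminescence. Reported AC50 figures come from standard Hill-equation curve fitting.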

[23] = Cell Viability - LYMP2-019 (AID 973); also: nearly all actives have a fitted effect of over 55% in size
Summary of the method: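 AC50 values come from Hill-equation modelling of qHTS concentration-response curves, where viability is measured as luciferase-based ATP luminescence in the lymphoblastoid line after 24 hr compound exposure in complete culture medium.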

Measured: Potency

O=C(/C=C/c1ccc(O)c(O)c1)O[C@@H](C(=O)O)[C@@H](OC(=O)/C=C/c1ccc(O)c(O)c1)C(=O)O
inactive: all assays above

From PubChem BioAssay (NCATS)
